Assay [1] in a line: qHTS assay to test for compound auto fluorescence at 460 nm (blue) in HEK293 cell free culture (AID 720681). The procedure, abridged:
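Compounds were added to cell-free DMEM with 10% FBS and fluorescence read directly. The blue channel used 405 nm excitation and 460 nm emission, with triamterene as the reference fluorophore.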

Assay [2] can be described thus: qHTS assay to test for compound auto fluorescence at 535 nm (green) in HEK293 cell free culture (AID 720682). Put shortly:
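Each library compound, or DMSO control, is added by pintool to medium alone, comprising DMEM and 10% FBS. Emission at 535 nm following 485 nm excitation is quantified against fluorescein.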

Assay [3] is described as follows: qHTS assay to test for compound auto fluorescence at 590 nm (red) in HEK293 cell free culture (AID 720683). Put shortly: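 Cell-free wells of DMEM with 10% FBS received compound, and intrinsic fluorescence was read at excitation/emission 540/590 nm. Values expressed as equivalence to Rose Bengal sodium.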
Assay [4] can be described thus: qHTS assay to test for compound auto fluorescence at 590 nm (red) in HepG2 cell free culture (AID 720684). The procedure, abridged: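 Rose Bengal sodium served as the reference for red signal. Test compounds were dispensed into serum-containing MEM (10% FBS) without cells, and plates were read at 540/590 nm.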
Assay [5] can be described thus: qHTS assay to test for compound auto fluorescence at 460 nm (blue) in HepG2 cell free culture (AID 720685). The procedure, abridged: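 Cell-free plates of MEM plus 10% FBS received 23 nL compound or DMSO vehicle; blue-channel (405/460 nm) intensity scored against triamterene as reference fluorophore.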
Assay [6] is described as follows: qHTS assay to test for compound auto fluorescence at 535 nm (green) in HepG2 cell free culture (AID 720686).
Assay [7] can be described thus: qHTS assay to test for compound auto fluorescence at 460 nm (blue) in HepG2 cells (AID 720687). Put shortly: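 HepG2 cells in MEM with 10% FBS, attached overnight at 37 C, were exposed to compound or DMSO for 1 hr at 37 C, 5% CO2. Blue fluorescence was read at 405/460 nm, with triamterene as reference fluorophore.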
Assay [8] is described as follows: qHTS assay to identify small molecule antagonists of the glucocorticoid receptor (GR) signaling pathway - cell viability counter screen (AID 720693). Also: nearly all actives have a fitted effect of over 55% in size.
Assay [9] can be described thus: qHTS assay for identifying genotoxic compounds that show differential cytotoxicity against isogenic chicken DT40 cell lines with known DNA damage response pathways - wild type cell line (AID 743012). Also: nearly all actives have a fitted effect of over 60% in size. Also: potency is read from the fitted curve at half-maximal effect. The procedure, abridged:
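CellTiter-Glo luminescence readout of viability in wild type DT40 cells after 40 h compound exposure at 37 C/5% CO2; 300 cells/well; reagent incubated 30 min at room temperature before reading.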

Assay [10] is described as follows: qHTS assay for identifying genotoxic compounds that show differential cytotoxicity against isogenic chicken DT40 cell lines with known DNA damage response pathways - Rev3 mutant cell line (AID 743014). Also: nearly all actives have a fitted effect of over 55% in size. Also: potency is read from the fitted curve at half-maximal effect.
Assay [11] in a line: qHTS assay for identifying genotoxic compounds that show differential cytotoxicity against isogenic chicken DT40 cell lines with known DNA damage response pathways - Rad54/Ku70 mutant cell line (AID 743015). Also: nearly all actives have a fitted effect of over 60% in size. Also: potency is read from the fitted curve at half-maximal effect.
The nature of assay [12]: qHTS assay to identify small molecule antagonists of the androgen receptor (AR) signaling pathway - cell viability counter screen (AID 743033; also: nearly all actives have a fitted effect of over 45% in size).
The nature of assay [13]: qHTS assay to identify small molecule antagonists of the androgen receptor (AR) signaling pathway using the MDA cell line - cell viability counter screen (AID 743041; also: nearly all actives have a fitted effect of over 45% in size). The procedure, abridged: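 Cytotoxicity counter screen: MDA-kb2 AR-luc cells, compound + R1881, 16 h, 37C, 0% CO2; CellTiter-Fluor added at 15.5 h, fluorescence read after 30 min.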
Assay [14] deals with Glucocorticoid receptor (Homo sapiens) (UniProt P04150). The assay is described as follows: qHTS assay to identify small molecule agonists of the glucocorticoid receptor (GR) signaling pathway (AID 720691; active = well fitted activation curve with a large enough effect in the signal ratio in the repeat runs, not every such curve was filed as active; the % refers to the signal ratio; also: potency is read from the fitted curve at half-maximal effect). The procedure, abridged: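 HeLa GR-bla reporter line; cells pre-incubated 4 h, compound in DMSO 18 h at 37 C; LiveBLAzer B/G FRET substrate 2 h RT; fluorescence intensity read-out.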

The target is the same in assay [15]. The assay is described as follows: qHTS assay to identify small molecule antagonists of the glucocorticoid receptor (GR) signaling pathway (AID 720692; active = well fitted inhibition curve with a large enough effect in the signal ratio in the repeat runs, not every such curve was filed as active; the % refers to the signal ratio). The procedure, abridged: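 Read-out: beta-lactamase FRET substrate fluorescence, 2 h at room temperature, in HeLa cells stably carrying a GRE-driven bla reporter. Compounds were co-incubated with 5 nM dexamethasone agonist (final) for 18 h at 37 C.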

The target of assay [16] is Androgen receptor (Homo sapiens) (UniProt P10275). The experiment in a line: qHTS assay to identify small molecule agonists of the androgen receptor (AR) signaling pathway using the MDA cell line (AID 743040; also: nearly all actives have a fitted effect of over 20% in size). Put shortly: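 Luciferase read-out, ONE-Glo, 30 min RT. Cells: MDA-kb2 AR-luc, MMTV promoter with AR and GR response elements. Compound exposure 16 h, 37C, 0% CO2, after 5 h pre-incubation. qHTS agonist mode.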

Assay [17] shares this target. The experiment in a line: qHTS assay to identify small molecule antagonists of the androgen receptor (AR) signaling pathway using the MDA cell line (AID 743042; also: nearly all actives have a fitted effect of over 55% in size). The procedure, abridged:
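MDA-kb2 breast carcinoma cells carrying MMTV-luciferase (AR/GR responsive) were co-treated with compounds and the agonist R1881 for 16 h at 37C. Inhibition read as ONE-Glo luminescence; CellTiter-Fluor fluorescence measured in parallel for cytotoxicity.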

Assay [18] has the same target. The experiment in a line: qHTS assay to identify small molecule antagonists of the androgen receptor (AR) signaling pathway (AID 743035; active = well fitted inhibition curve with a large enough effect in the signal ratio in the repeat runs, not every such curve was filed as active; the % refers to the signal ratio). The procedure, abridged:
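AR-bla HEK293 reporter cells; 4 h settle at 37C/5% CO2; compound + R1881 agonist, 16 h at 37C; LiveBLAzer B/G FRET substrate 2 h RT; fluorescence intensity read. qHTS format.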

For assay [19] the target is unchanged. The experiment in a line: qHTS assay to identify small molecule agonists of the androgen receptor (AR) signaling pathway (AID 743036; active = well fitted activation curve with a large enough effect in the signal ratio in the repeat runs, with a control signal flat, not every such curve was filed as active; the % refers to the signal ratio). Put shortly: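 Following a 4 h settling period, AR-UAS-bla HEK293 cells were dosed with compounds for 16 h at 37C. A 2 h room-temperature incubation with LiveBLAzer B/G FRET substrate preceded the fluorescence measurement.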

Values without a mark were called inactive. Inconclusive results are not listed. Active and inactive are the calls of the source. Unless noted, calls follow the shape of the dose curve; as a rule, active = well fitted curve in the direction sought with a large enough effect in the repeat runs; inconclusive = weak or mixed curves; inactive = no such curve, though single readings can be large; an effect the other way counts as inactive or inconclusive.

Glucocorticoid receptor (Homo sapiens), sequence (P04150 whole entry, looked up): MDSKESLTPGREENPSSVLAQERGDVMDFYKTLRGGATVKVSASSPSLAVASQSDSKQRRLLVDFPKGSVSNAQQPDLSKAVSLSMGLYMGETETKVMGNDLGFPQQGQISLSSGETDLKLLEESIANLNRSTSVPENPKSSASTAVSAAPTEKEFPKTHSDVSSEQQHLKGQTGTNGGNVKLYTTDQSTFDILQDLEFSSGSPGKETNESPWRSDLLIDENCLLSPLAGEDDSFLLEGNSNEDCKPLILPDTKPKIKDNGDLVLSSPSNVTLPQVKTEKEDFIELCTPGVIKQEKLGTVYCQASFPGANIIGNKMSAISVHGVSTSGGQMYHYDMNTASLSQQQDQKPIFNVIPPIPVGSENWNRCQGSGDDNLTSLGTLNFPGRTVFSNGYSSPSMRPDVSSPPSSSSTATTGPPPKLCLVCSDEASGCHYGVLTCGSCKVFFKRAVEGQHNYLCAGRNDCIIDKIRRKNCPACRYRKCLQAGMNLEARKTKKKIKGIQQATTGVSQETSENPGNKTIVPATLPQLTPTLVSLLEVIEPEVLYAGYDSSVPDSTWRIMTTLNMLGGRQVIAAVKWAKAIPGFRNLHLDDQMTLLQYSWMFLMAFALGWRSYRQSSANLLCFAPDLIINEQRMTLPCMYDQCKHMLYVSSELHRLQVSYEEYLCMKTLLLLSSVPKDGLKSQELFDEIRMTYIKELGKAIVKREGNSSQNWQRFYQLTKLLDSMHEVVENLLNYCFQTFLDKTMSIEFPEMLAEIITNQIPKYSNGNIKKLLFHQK
Androgen receptor (Homo sapiens), sequence (P10275 whole entry, looked up): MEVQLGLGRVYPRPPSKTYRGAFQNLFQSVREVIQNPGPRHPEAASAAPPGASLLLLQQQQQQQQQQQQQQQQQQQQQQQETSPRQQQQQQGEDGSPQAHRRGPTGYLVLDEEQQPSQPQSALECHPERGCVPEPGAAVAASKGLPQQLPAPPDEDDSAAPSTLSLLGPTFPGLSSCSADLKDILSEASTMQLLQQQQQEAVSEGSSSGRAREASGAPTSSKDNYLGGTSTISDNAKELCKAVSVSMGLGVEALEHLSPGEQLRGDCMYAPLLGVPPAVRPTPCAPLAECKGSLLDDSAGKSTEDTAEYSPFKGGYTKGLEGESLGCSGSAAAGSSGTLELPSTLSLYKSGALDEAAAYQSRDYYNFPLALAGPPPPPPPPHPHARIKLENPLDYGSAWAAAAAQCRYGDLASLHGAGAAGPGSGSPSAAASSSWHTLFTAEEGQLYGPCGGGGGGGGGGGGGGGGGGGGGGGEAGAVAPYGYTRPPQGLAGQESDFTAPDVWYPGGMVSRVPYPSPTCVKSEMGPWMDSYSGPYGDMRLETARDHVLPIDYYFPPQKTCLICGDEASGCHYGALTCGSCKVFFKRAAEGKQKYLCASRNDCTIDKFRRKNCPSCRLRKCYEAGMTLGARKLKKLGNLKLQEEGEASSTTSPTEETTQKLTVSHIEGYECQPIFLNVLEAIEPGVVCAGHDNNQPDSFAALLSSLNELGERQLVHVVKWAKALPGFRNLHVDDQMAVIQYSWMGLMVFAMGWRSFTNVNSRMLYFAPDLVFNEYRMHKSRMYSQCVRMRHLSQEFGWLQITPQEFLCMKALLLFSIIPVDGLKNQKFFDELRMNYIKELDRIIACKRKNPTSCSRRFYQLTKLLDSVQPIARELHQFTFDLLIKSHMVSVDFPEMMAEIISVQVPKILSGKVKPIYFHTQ

As to `CC(C(=O)O)c1ccc(CC2CCCC2=O)cc1` (configuration not stated), the result in assay [1], in [2], in [3], in [4], in assay [5] and in assay [6] was inactive. Moreover, the call in assay [7] and in assay [8] was inactive. Further, the Potency result in assay [9], in [10], in assay [11], in assay [12] and in assay [13] was “inactive” throughout.
For the compound `CCCC(=O)O[C@]1(C(=O)CO)CC[C@H]2[C@@H]3CCC4=CC(=O)CC[C@]4(C)[C@H]3[C@@H](O)C[C@@]21C`, the outcome in assay [1], in [2], in assay [3], in assay [4], in assay [5] and in assay [6] was inactive. For the same compound, in assay [7], the compound was called inactive. Moreover, the Potency in [14] was 0.213 µM (active). In addition, the Potency entry in assay [9], in assay [10], in assay [11] and in [13] was “inactive” in each case.
`COC(=O)CC(C)=O`: the compound was called inactive in [1], in [2], in [4], in assay [5], in assay [6] and in assay [7]. Moreover, the call in [8] was inactive. Besides, the Potency entry in assay [14], in assay [15], in assay [9], in assay [10], in assay [11] and in [12] was “inactive” in each case. Also, the Potency result in [13] is “inactive”.
Take `CC(C[N+](C)(C)C)OC(N)=O` (configuration not stated): the call in [1], in assay [2], in assay [3], in assay [4], in assay [5] and in assay [6] was inactive. The call in assay [7] and in assay [8] was inactive. Moreover, the Potency result in [14], in assay [15], in assay [9], in [10], in assay [11] and in [12] was “inactive” throughout. Also, the Potency entry in assay [13] was “inactive”.
Turning to `N#Cc1ccc(C2CCCc3cncn32)cc1` (configuration not stated), the result in assay [1], in assay [2], in assay [3], in assay [4], in assay [5] and in assay [6] was inactive. Also, the call in assay [7] and in assay [8] was inactive. The Potency result in [14], in [15], in assay [9], in assay [10], in assay [11] and in assay [12] was “inactive” in each case. In assay [13], the Potency entry was “inactive”.
On to `CCOC(=O)c1c(C)n(C)c2ccc(O)cc12`, for which the result in assay [1], in assay [2], in [3], in assay [4], in assay [5] and in assay [6] was inactive. The call in [7] and in [8] was inactive. The Potency result in assay [14], in [15], in assay [11], in [12], in [16] and in assay [13] was “inactive” throughout. Moreover, the Potency entry in assay [17] is “inactive”.
On to `COC(C)(C)CCCC(C)CC=O` (configuration not stated), for which the outcome in assay [1], in assay [2], in assay [3], in assay [4], in [5] and in assay [6] was inactive. Moreover, the compound was called inactive in [7] and in [8]. Besides, the Potency result in assay [14], in assay [15], in assay [9], in assay [10], in assay [11] and in [12] was “inactive” each time. The Potency result in [13] is “inactive”.
With `NC(=O)Nc1ccccc1`, the call in assay [1], in [2], in assay [4], in assay [5], in assay [6] and in assay [7] was inactive. Also, in assay [8], the call was inactive. The Potency result in assay [14], in assay [9], in [10], in assay [11], in assay [12] and in [13] was “inactive” in each case.
Turning to `CCCN(CCC)CCc1cccc2c1CC(=O)N2`, the compound was classed as inactive in [1], in [2], in [3], in [4], in [5] and in [6]. In addition, the compound was classed as inactive in assay [7] and in assay [8]. For the same compound, the Potency entry in assay [14], in assay [9], in [10], in assay [12] and in assay [13] was “inactive” in each case.
Turning to `ClC(Cl)(Br)Br`, the call in [1], in assay [2], in [3], in [4], in assay [5] and in assay [6] was inactive. Also, the call in [7], in assay [8], in assay [18] and in [19] was inactive. The Potency entry in assay [14], in [15], in assay [9], in assay [10], in assay [11] and in [12] was “inactive” throughout. Moreover, the Potency entry in [16], in [13] and in assay [17] was “inactive” in each case.
Take `CC/C=C\CC/C=C/C(OCC)OCC`: the outcome in assay [1], in assay [2], in [3], in assay [4], in [5] and in [6] was inactive. Moreover, the compound was classed as inactive in assay [7] and in assay [8]. Further, the Potency result in [14], in [12] and in [13] was “inactive” throughout. The Potency in [9] was 43.3 µM (active); in assay [10], 48.6 µM (active); in assay [11], 61.1 µM (active).
As for `CCC=O`, the outcome in assay [1], in assay [2], in assay [3], in [4], in assay [5] and in [6] was inactive. Besides, the compound was called inactive in assay [7] and in assay [8]. Further, the Potency entry in [9], in [10], in assay [11], in [12] and in assay [13] was “inactive” each time.
Regarding `CCCCCCOC(=O)CCCCC(=O)OCCCCCC`, the result in assay [1], in assay [2], in assay [3], in assay [4], in [5] and in [6] was inactive. In addition, the call in assay [7] and in assay [8] was inactive. Further, the Potency result in assay [9], in assay [11], in assay [12] and in assay [13] was “inactive” each time.
With `CCOC(=O)[C@H](CCc1ccccc1)N[C@@H](C)C(=O)N1[C@H](C(=O)O)C[C@@H]2CCC[C@@H]21`, the result in assay [1], in [2], in [3], in [4], in [5] and in assay [6] was inactive. Moreover, the compound was called inactive in assay [7] and in assay [8]. Further, the Potency result in assay [14], in [9], in assay [12] and in assay [13] was “inactive” throughout.
For the compound `CCN(CC)CCOCCOC(=O)C1(c2ccccc2)CCCC1`, the compound was called inactive in assay [1], in assay [2], in [4], in assay [5], in assay [6] and in [7]. Also, in assay [8], the result was inactive. The Potency entry in assay [14], in assay [12] and in assay [13] was “inactive” each time. The results for the Potency in assay [9], in assay [10] and in assay [11] were 5.96 µM (active), 2.11 µM (active) and 5.96 µM (active), respectively.
For `C=C1CC[C@H]2C[C@@H]1C2(C)C`, the result in [1], in assay [2], in [4], in [5], in [6] and in [7] was inactive. Besides, in assay [8], the result was inactive. Also, the Potency result in assay [9], in [12] and in assay [13] was “inactive” throughout.
Regarding `N=C(N)c1ccc2cc(OC(=O)c3ccc(N=C(N)N)cc3)ccc2c1`, the compound was classed as inactive in [1], in assay [2], in assay [3], in assay [4], in [5] and in [6]. Also, the call in assay [7], in [8] and in assay [19] was inactive. Moreover, the Potency entry in assay [9], in assay [10], in [11], in assay [12], in assay [16] and in assay [13] was “inactive” throughout. Also, in [17], the Potency result is “inactive”.
Consider `O=[N+]([O-])c1ccc(F)cc1F`, for which the outcome in [1], in assay [2], in assay [3], in assay [4], in [5] and in assay [6] was inactive. In addition, the call in assay [7] and in assay [8] was inactive. Moreover, the Potency result in assay [9], in assay [10], in [11], in [12] and in assay [13] was “inactive” throughout.

The values above are taken from PubChem BioAssay (Tox21).
